Here are results for 40 compounds from ChEMBL document CHEMBL3988442, “University of Dundee, Small-Polar-MMV Screening Library” (2021).

SMILES strings stand for the structures.

The experiment deals with Chromo domain-containing protein 1 (Saccharomyces cerevisiae (strain ATCC 204508 / S288c) (Baker's yeast)) (UniProt P32657). As to the kind of experiment: ScCHD-1 Enzyme Inhibition Assay. As to conditions: 30 µM. Also noted: scale not given: in the data most compounds retested in dose-response had high values. It is filed as functional.
Chain of Chromo domain-containing protein 1 (Saccharomyces cerevisiae (strain ATCC 204508 / S288c) (Baker's yeast)) (P32657 whole entry, the tested form may be a part): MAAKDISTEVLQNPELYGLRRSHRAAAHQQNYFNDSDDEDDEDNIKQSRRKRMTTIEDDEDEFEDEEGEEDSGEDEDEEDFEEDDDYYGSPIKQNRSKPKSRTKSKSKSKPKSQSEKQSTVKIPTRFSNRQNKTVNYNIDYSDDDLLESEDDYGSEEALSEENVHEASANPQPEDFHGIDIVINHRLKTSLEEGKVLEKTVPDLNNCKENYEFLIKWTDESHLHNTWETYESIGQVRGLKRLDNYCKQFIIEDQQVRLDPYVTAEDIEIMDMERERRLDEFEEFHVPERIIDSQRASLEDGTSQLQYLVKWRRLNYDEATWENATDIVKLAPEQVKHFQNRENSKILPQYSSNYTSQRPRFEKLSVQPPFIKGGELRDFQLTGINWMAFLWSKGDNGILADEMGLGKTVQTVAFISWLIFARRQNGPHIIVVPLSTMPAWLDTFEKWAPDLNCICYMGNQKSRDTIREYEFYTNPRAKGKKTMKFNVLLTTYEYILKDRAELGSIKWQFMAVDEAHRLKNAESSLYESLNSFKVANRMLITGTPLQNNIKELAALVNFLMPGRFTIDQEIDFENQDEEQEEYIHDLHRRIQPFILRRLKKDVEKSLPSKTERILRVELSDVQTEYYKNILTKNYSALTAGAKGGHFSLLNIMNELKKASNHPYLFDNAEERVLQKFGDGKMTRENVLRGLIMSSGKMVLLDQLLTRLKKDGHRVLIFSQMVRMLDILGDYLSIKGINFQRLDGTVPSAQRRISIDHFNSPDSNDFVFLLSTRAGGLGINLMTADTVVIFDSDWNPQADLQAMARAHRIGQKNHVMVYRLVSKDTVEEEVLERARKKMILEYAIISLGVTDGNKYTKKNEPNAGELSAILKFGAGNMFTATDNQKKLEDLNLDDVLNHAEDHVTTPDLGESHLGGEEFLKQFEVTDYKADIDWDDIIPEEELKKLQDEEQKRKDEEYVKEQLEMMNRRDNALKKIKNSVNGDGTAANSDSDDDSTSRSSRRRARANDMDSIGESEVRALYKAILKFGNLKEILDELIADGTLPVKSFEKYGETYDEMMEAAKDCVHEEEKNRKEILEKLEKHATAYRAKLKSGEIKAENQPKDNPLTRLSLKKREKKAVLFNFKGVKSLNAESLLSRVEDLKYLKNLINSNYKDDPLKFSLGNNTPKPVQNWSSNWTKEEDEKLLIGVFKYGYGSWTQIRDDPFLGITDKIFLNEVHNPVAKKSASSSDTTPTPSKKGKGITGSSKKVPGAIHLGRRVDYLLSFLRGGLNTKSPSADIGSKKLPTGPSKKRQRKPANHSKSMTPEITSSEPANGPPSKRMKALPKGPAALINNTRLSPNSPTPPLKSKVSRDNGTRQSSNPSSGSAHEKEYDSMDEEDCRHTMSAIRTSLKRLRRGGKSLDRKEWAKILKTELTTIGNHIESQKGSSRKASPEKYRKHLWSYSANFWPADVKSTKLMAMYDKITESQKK
Take `CC(C)(C)c1n[nH]c(C2CN(C(=O)c3cc(Cl)c[nH]3)CCO2)n1` (stereo not given): the Percent Effect is -6.65%.
`Cc1nn(CC(C)C)c(N(C)C)c1CNCc1cc2ccccc2[nH]1`: the Percent Effect is -8.01%.
For `Cc1ccc(CN2C[C@@H]3COC[C@H](NS(C)(=O)=O)[C@@H]3C2)o1` the value was -6.77%; for `CC(=O)Nc1nc(C2CCN(C(C)=O)CC2)cs1`, -3.5%.
Under `COCC(=O)N1Cc2cn(C)nc2C(COc2cccnc2)C1` (stereo not given) stands -9.03%; under `O=C(COCc1nc(-c2ccncc2)no1)N1CCCC1`, -4.16%.
As to `CCOC(=O)c1sc(NC(=O)CN(C)S(C)(=O)=O)c(C#N)c1C`, the Percent Effect was -8.72%.
Under `Cc1ccc([C@]2(O)CC[C@H]3CN(Cc4cc(C)c(O)c(C)c4)C[C@H]32)nc1` stands -9.68%.
As to `O=C(C1=CCCC1)N1CCO[C@H]2[C@@H](OCC3CC3)CC[C@@H]21`, the Percent Effect is -7.27%.
For the compound `Cc1nc(C)n(CC2CCCN2CC(=O)NCc2ccco2)n1` (stereo not given), the Percent Effect is -3.99%.
Turning to `CCOC(=O)NC(C(=O)NCc1ccc(N2CCCCC2)nc1)C(C)C` (stereo not given), the Percent Effect is -3.65%.
As for `Cc1cc(NC(=O)c2nc(N3CCCC3)ncc2Cl)nc(C(C)C)n1`, the Percent Effect is 0.666%.
Under `CC(C)c1nc(C(=O)N2CCOCC2CC(=O)c2ccco2)c[nH]1` (stereo not given) stands 1.37%.
For `OC1CCN(Cc2c(C3CCCNC3)[nH]c3ncccc23)CC1` (stereo not given) the value was -6.12%; for `CS(=O)(=O)CCC(=O)Nc1cnn(-c2ccccc2Cl)c1`, -8.04%.
As for `CC(C)CN1CCN(Cc2nc3ccccc3[nH]2)[C@H]2CS(=O)(=O)C[C@H]21`, the Percent Effect was -6.24%.
Regarding `O=C(Cn1cnc(NC(=O)CC2CCCC2)n1)NCc1ccccc1`, the Percent Effect was -12.2%.
As for `CN(Cc1ccco1)C(=O)[C@H]1CSCN1C(=O)OC(C)(C)C`, the Percent Effect was -3.35%.
As to `O=C1CN(Cc2nnc(-c3ccccc3Br)o2)CCN1`, the Percent Effect was -3.03%.
For `CC(C)c1nnc2n1CCN(C(=O)CN1CCc3sccc3C1)C2`, the Percent Effect was -5.85%.
Take `Cn1nccc1C1CCN(Cc2csc(-c3ncccn3)n2)CC1`: the Percent Effect was -7.46%.
For `COCc1cnc2n1CCN(Cc1cccnc1)C2C` (stereo not given), the Percent Effect is -2.32%.
For `Cc1ccccc1CS(=O)(=O)CC(=O)NC1CCCCNC1=O` (stereo not given) the value was -8.24%; for `O=C(Nc1cccc(OCc2cccc(F)c2)c1)C1COCCO1` (stereo not given), -6.84%.
As to `Cn1cnnc1C1CCCN(C(=O)NCc2cc[nH]n2)C1` (stereo not given), the Percent Effect was -8.86%.
Regarding `CS(=O)(=O)NC1CCc2c(ccc(=O)n2CC2CC2)C1` (stereo not given), the Percent Effect came out at 0.517%.
`COc1ccc(Cl)cc1NCC(=O)NCCc1ccccn1`: the Percent Effect is 0.208%.
As for `CC(C)n1ccnc1CN1CCCN(C(=O)COC2CCCC2)CC1`, the Percent Effect was -6.72%.
Under `COc1cc(C(=O)N(C2CC2)C2CC(=O)NC2=O)ccc1C` (stereo not given) stands -4.59%; under `O=C(Nc1ccnc(OC2CCOC2)c1)C1CCC1` (stereo not given), 6.48%.
Under `Cc1ncccc1Oc1nccnc1C1CCN(C(C)C)CC1` stands -19.2%; under `Cc1cnn(CC2CCCN2C(=O)c2cn(-c3ccccc3)nc2C)c1` (stereo not given), -6.26%.
Under `O=C(Cc1ccccn1)N1CCN(C(=O)c2cccc3[nH]ncc23)CC1` stands -0.724%.
With `Cc1nc2n(n1)CC(NCc1cc(Cl)c3c(c1)OCCCO3)CC2` (stereo not given), the Percent Effect was -3.53%.
Under `Cn1cnc2c1CCN(Cc1nc(Cc3ccccc3)no1)C2` stands 3.08%.
For `Cc1cnc(CN2CCOC(Cn3nc(C)nc3C)C2)cn1` (stereo not given) the value was -3.57%; for `CCN1CCC(c2nc3ccc(NC(C)C)cn3n2)CC1`, 0.337%; for `NC(=O)N1CCC2(CCN(Cc3cccc(F)c3)CC2)CC1`, -1.58%.
For `O=C(N[C@@H]1CCNC[C@H]1O)c1ccc(F)c(Cl)c1` the value was -2.77%.
With `Cc1cnn(CCCNC(=O)N2CCCCC(N3CCCC3)C2)c1` (stereo not given), the Percent Effect was -2.25%.
